# Screening data: PubChem, several laboratories
# GRK2 inh – human GRK2 inhibition via aptamer displacement. P25098. bead flow cytometry, FAM-aptamer displacement from GRK2. inhibition of aptamer binding, % at 10 µM. 0.59% of 330,000 active;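 active means inhibition of aptamer binding above 40%, roughly 3 SD of noise, on plates passing a quality check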;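 further: median bead fluorescence of bound FAM aptamer so fluorescent compounds give negative values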
# Granule exo inh – lytic granule exocytosis inhibition | TALL-104 LAMP-1 surface exposure, flow cytometry; cells stimulated with thapsigargin and PMA | inhibition, % at 10 µM | 0.66% of 360,000 active | AID 651702;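 active means inhibition above about 55%, limit read from the data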
# PP1 inh – blocks human PP1-alpha phosphatase, a PP5 counter-screen; AID 2235; purified PP1alpha, OMFP fluorescence; 0.9% of 320,000 active; inhibition, % at 6.7 µM; P62136;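 active means inhibition above the mean inhibition of all tested compounds plus 3 SD, computed separately for each screening campaign, cut at about 15% in these data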
# B2AR ag – human beta-2 adrenergic receptor agonism by FAP; P07550; Am2.2-beta2AR cells, FAP receptor internalization, flow cytometry; response, % (no concentration beside the values); 0.43% of 340,000 active; AID 504454;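 active means response above a set limit, near 3 SD of response in nonfluorescent compounds, cut at about 42% in these data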
# NadD block – NadD (S. aureus) enzyme inhibition. purified NadD enzyme, colorimetric absorbance read-out. inhibition, % at 20 µM. 0.78% of 360,000 active. AID 602399; in the data active means inhibition above about 26%
# GRK2 CP1 – human GRK2 inhibition confirmation, cherry pick 1; shares compounds with GRK2 inh; AID 504451; aptamer displacement, % at 10 µM; 4% of 2,000 active; bead-bound GRK2, FAM-aptamer displacement, flow cytometry;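 active means aptamer displacement above 40%, near three times the noise of non-fluorescent compounds, on plates passing quality checks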;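 further: negative values mostly reflect intrinsic compound fluorescence rather than true enhancement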
# Aptamer quench SP – aptamer fluorescence quenching in GRK2 counter-screen. fluorescence response (% of DMSO), % at 10 µM. 2,000 tested, under 10 active. Carboxyfluorescein RNA aptamer on beads, flow cytometry quenching; active compounds read low. shares compounds with GRK2 inh;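 active means compounds that quench the bead-bound fluorescent RNA probe, cutting fluorescence to under half of the solvent control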;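 further: counterscreen run without GRK2 so only probe quenching by compound is measured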
# GRK2 CP2 – confirmation of human GRK2 inhibitors binding RNA aptamer site | shares compounds with GRK2 inh | bead-bound GRK2, FAM-aptamer displacement, flow cytometry | inhibition of aptamer binding, % at 10 µM | 360 tested, under 10 active | AID 504782;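 active means inhibition of aptamer binding above 40%, about triple the noise seen with nonglowing compounds, on plates passing quality control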;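 further: negative values mostly come from compounds that fluoresce themselves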
# FAM quench CP2 – quenches fluorescent RNA aptamer, GRK2 hit artifact; shares compounds with GRK2 inh; carboxyfluorescein RNA aptamer beads, flow cytometry quenching; active compounds read low; fluorescence response vs DMSO, % at 10 µM; 360 tested, under 10 active;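 active means response vs DMSO under 50%, meaning signal dropped by over half, treated as fluorescence quencher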;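 further: labelled aptamer on streptavidin beads without GRK2 as a quench counter-screen; 100% = bead fluorescence of DMSO wells and lower means quenching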
# The depositor's hits bear a star; . = not tested or not shown. Compounds with a hit are over-represented: about 2.9% of the library has one in this group of screens.
SMILES,GRK2 inh,Granule exo inh,PP1 inh,B2AR ag,NadD block,GRK2 CP1,Aptamer quench SP,others
N=C1/C(=C/c2ccc(-c3cccc(C(=O)O)c3)o2)C(=O)N=C2SC(CC(=O)N3CCOCC3)=NN12,4,-4,-3,14,6,.,.,
CC(C)=CCN1CCN(Cc2cc(F)ccc2-n2nc(C)cc2C)CC1CCO (configuration not stated),0,20,-1,1,-4,.,.,
CC(C)CNC(=O)c1ccccc1NC(=O)CN(c1ccccc1)S(=O)(=O)N(C)C,0,1,-1,3,0,.,.,
O=CN/C=C/c1cccc(O)c1,.,-6,.,-10,1,.,.,
COc1cc(O)cc2c1[C@@H]1Oc3c(ccc(O)c3CC=C(C)C)[C@@H]1CO2,0,4,-2,13,-5,.,.,
N/C(=N\OC(=O)c1cc(Cl)ccc1Cl)c1ccccn1,100*,-1,-3,-8,7,-2,102,
CCCN1CCN(CCCNC(=O)C(CC)n2nc(C)c3sc4ccccc4c3c2=O)CC1 (configuration not stated),62*,-4,-3,3,-4,-2,96,
C(=N\Nc1nc(Nc2ccccc2)nc(N2CCOCC2)n1)/c1c[nH]c2ccccc12,3,.,5,.,.,.,.,
COc1ccccc1OCCC(=O)Nc1cccc(S(=O)(=O)N2CCOCC2)c1,97*,2,-5,-3,-2,0,101,
CCOC(CNc1ncnc2sc(-c3ccccc3)cc12)OCC,48*,0,-3,2,-5,0,98,
CCCC(=O)N1CCCC1(C)C(=O)Nc1cc(OC)c(OC)c(OC)c1 (configuration not stated),.,2,.,.,-5,.,.,
CC(=O)NC12CC3CC(C1)CC(C(=O)N1CCN(S(=O)(=O)c4ccc(C(C)C)cc4)CC1)(C3)C2,1,1,-5,-2,1,.,.,
C#CCOCCOCCOCCNc1nc(N2CCN(C(=O)CCCCCCCCCCNC(=O)[C@@H]([C@H](C)O)n3cc(C)nn3)CC2)nc(N2CCN(C(=O)CCCCCCCCCCNC(=O)[C@@H]([C@H](C)O)n3cc(C)nn3)CC2)n1,52*,-8,2,15,-4,5,102,
COc1ccccc1CC(=O)NC1CCCc2ccccc21 (configuration not stated),1,0,4,2,-5,.,.,
Cc1ccc(NC(=O)CCc2ccccc2)cc1C,.,-3,.,.,-12,.,.,
CCc1nn2c(N3CCOCC3)cc(C)nc2c1-c1ccccc1,4,-15,-3,-1,-5,9,99,
O=C(N/N=C/c1ccc2c(c1)OCO2)c1cc2ccccc2o1,6,0,1,2,-6,.,.,
Cc1ccc(OCCNC(=O)CCc2ccccc2)cc1C,79*,-4,-6,5,-5,2,98,
O=C(c1cccc(F)c1)N1CCN(c2cccc(C(F)(F)F)c2)CC1,60*,-3,4,-1,-4,1,94,
CC(C)c1ccc(N2C(=O)CC(NNC(=O)c3cccnc3)C2=O)cc1 (configuration not stated),98*,-3,-3,-3,-11,2,98,
O=C(Nc1ccn(CCCNCc2ccccc2)c(=O)n1)OCc1ccccc1,.,1,.,-8,0,.,.,
O=C(/C=C/c1cccc(F)c1)OCC(=O)N1CCCc2ccccc21,0,-1,-2,-4,-10,.,.,
CCN(CC(=O)Nc1ccccc1OC)Cc1csc(CC(=O)Nc2ccc(C)cc2)n1,11,-8,.,-1,-4,.,.,
COc1ccc(OC)c(Nc2nc(NCc3ccco3)c3ccccc3n2)c1,46*,10,10,7,8,-2,97,
CCOc1ccc(NC(=O)c2cc3ccccc3cc2O)cc1,28,-7,9,-8,5,10,100,
O=C(Cn1c(NCCO)nc2ccccc21)NCC1CCCO1 (configuration not stated),100*,11,-2,0,1,-2,95,
Cc1ccc(CNC(=O)CCS(=O)(=O)c2ccc3c(c2)NC(=O)C(C)S3)cc1 (configuration not stated),8,0,1,14,3,.,.,GRK2 CP2=9;FAM quench CP2=102
COc1ccc(CCNS(=O)(=O)c2ccc3c(c2)CCCC3)cc1OC,42*,5,.,18,-8,.,.,GRK2 CP2=18;FAM quench CP2=101
